Screening results from PubChem BioAssay.
Tau fluor cs: Counterscreen qHTS for Inhibitors of Tau Fibril Formation, Fluorescence Polarization; tau K18 P301L Alexa594 fluorescence, heparin fibrillization; Potency, µM (highest dose often 57.7 µM); 0.93% of 280,000 active; AID 1463, 2008; note: nearly all actives have a fitted effect of over 55% in size
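Human tau K18 P301L (15 uM unlabeled, 0.24 uM Alexa 594-labeled) in 100 mM sodium acetate pH 7 with 20 uM heparin, 6 hr at 37 C. ThT 30 uM added, 1 hr ambient; Alexa 594 FP and total fluorescence read at 555/632 nm.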
Coupling enz: qHTS Assay for Inhibitors of Fructose-1,6-bisphosphate Aldolase from Giardia Lamblia: Coupling assay counterscreen | activity change, negative = inhibition, % at 58.2 µM, hits read low | AID 2472, 2010 | coupling enzyme system counterscreen, AmpLite Red fluorescence | 0.67% of 290,000 active; in the data active = activity change below about -30%
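Fluorescence at 525 nm excitation and 598 nm emission measured inhibition of the coupled detection system without aldolase. Compounds (at 57.5 uM final) were preincubated 10 min at room temperature with coupling enzyme reagent before a 20 min substrate/AmpLite Red step.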
Tau ThT inhib: qHTS for Inhibitors of Tau Fibril Formation, Thioflavin T Binding; Potency, µM (titrated, usually from 57.4 µM), most hits filed as inhibitors; 2.1% of 270,000 active; recombinant tau K18 P301L, heparin-induced fibrillization, ThT fluorescence; AID 1460, 2008; Microtubule-associated protein tau (Homo sapiens), P10636; note: nearly all actives have a fitted effect of over 55% in size
Target sequence (P10636 561-689 P618L limits assumed): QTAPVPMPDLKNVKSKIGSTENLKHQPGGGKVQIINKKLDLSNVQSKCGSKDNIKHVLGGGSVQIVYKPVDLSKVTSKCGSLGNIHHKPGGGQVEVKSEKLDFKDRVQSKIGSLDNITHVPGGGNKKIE
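Fibril formation assay: tau K18 P301L at 15 uM with trace Alexa 594 label, heparin inducer 20 uM, pH 7 sodium acetate buffer, 37 C for 6 hr; endpoint ThT signal.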
Tau fibril FP: qHTS for Inhibitors of Tau Fibril Formation, Fluorescence Polarization; Potency, µM (top dose mostly 57.7 µM), hits mostly inhibitors; K18 P301L tau heparin fibrillization, Alexa594 FP, 6 h; 0.39% of 280,000 active; note: nearly all actives have a fitted effect of over 55% in size
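Read-out: fluorescence polarization of Alexa 594-labeled tau (0.24 uM), 555 nm excitation, 632 nm emission. Mixtures held 15 uM unlabeled K18 P301L, compound and 20 uM heparin, pH 7 acetate buffer, incubated 6 hr at 37 C.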
Sfp inh: qHTS Assay for Inhibitors of Bacillus subtilis Sfp phosphopantetheinyl transferase (PPTase) | Biochemical Sfp PPTase activity, qHTS | Potency, µM, actives largely listed as inhibitors | 3.5% of 310,000 active;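 note: the enzyme is Sfp with the accession as filed and its product quenches rhodamine fluorescence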
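Fluorescence-quenching assay: 15 nM Sfp-PPTase preincubated 15 min at room temperature with compound, then 5 uM rhodamine-CoA and 12.5 uM BHQ-2-labelled YbbR peptide added. Fluorescence (ex 525/em 598 nm) read at start and after 30 min; difference gives rate.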
A number is an active result; i = inactive; ? = inconclusive; nt = not tested or not shown; [ ] = remark or other dose. Rows were chosen to be rich in hits. Some 5.2% of all compounds tested hit in one or more screens of this group. Unless noted, calls come from the whole dose curve; as a rule, active = well fitted curve in the direction sought with a large enough effect; inconclusive = small, poorly fitted or top-dose-only effect, or another doubt; inactive = no such curve, though single readings can be large; an effect the other way counts as inactive or inconclusive.

SMILES	Tau fluor cs	Coupling enz	Tau ThT inhib	Tau fibril FP	Sfp inh
CC1=C(/C=C/C(C)=C/C=C/C(C)=C/C(=O)Nc2ccc(O)cc2)C(C)(C)CCC1	11µM[quencher]	i	16µM	i	i
CC(C)=CCC/C(C)=C/CO/N=C1/C[C@@H](O)[C@@H](O)[C@@H]2[C@@H]3C(=O)N(Cc4ccccc4)C(=O)[C@H]3CC[C@@H]12	i[11.6 µM]	i	i[11.5 µM]	i[11.6 µM]	i
COc1cc(C2C(C(=O)OCC(C)C)=C(C)N=C3SCCC(=O)N32)ccc1OCc1ccccc1 (stereo not drawn)	i	nt	i	i	nt
CCCCOc1ccc2c(c1)C(=O)c1cc(O)ccc1-2	14.1µM[quencher]	i	11.2µM	?	i
Cc1ccc(NNC(=O)Nc2ccc(Cl)cc2)nn1	i	i	nt	?	8.9µM
O=C(Nc1ccc2c(c1)CCCN2C(=O)c1cccs1)c1cccc(C(F)(F)F)c1	i	nt	i	i	nt
CN(C)C(=O)c1ccc(-c2cc(N(C)Cc3ccco3)ncn2)cc1	nt	i	nt	nt	i
COc1ccc(Cl)cc1NC(=O)c1cnc(N2CCCCC2)c2ccccc12	i	nt	i	?	nt
CC(C)(C)OC(=O)CN1C(=O)S/C(=C\c2ccc(-c3cccc(C(=O)O)c3)o2)C1=O	nt	i	nt	nt	i
O=C1c2ccccc2NC(c2ccc(-c3cccc([N+](=O)[O-])c3)o2)N1O (stereo not drawn)	i	i	?	i	i
Cc1c(-c2ccccc2)nc(N)c(C#N)c1-c1ccco1	i	i	i	i	14µM
N#C/C(=C\c1ccc(N2CCCCC2)o1)C(N)=O	i	i	?	i	i
C=CC[n+]1c(-c2ccc(C)cc2)csc1Nc1ccc(NC(C)=O)cc1	?	i	i	i	i
CCCCCCCCCCCCC(=O)N1CCCC[C@H]1CNC(=O)[C@@H](N)CCCCN	i	i	?	i	50µM
CCN(CC)CCCNC(=O)Cc1ccc(NC(=O)N2CCCCc3ccccc32)cc1	i	nt	i	i	nt
O=C(N/N=C/C(Br)=C/c1ccccc1)c1cccs1	?	i	i	?	56µM
Cc1c(CC(=O)NCc2ccccc2Cl)c(=O)oc2cc(O)ccc12	i	nt	?	i	nt
O=[N+]([O-])c1cccc(C=Nc2cccc3ccccc23)c1O	nt	i	nt	nt	i
CCCCNC(=O)CN1C(=O)c2c(c3ccccc3n2C)C1c1ccc(OC)cc1 (stereo not drawn)	i	nt	i	i	nt
COc1ccc2nc3ccccc3nc2c1N	?	i	10µM	?	4.47µM
COc1ccc(CC(=O)n2[nH]c(=O)ccc2=O)cc1OC	i	i	i	i	3.5µM
Cc1ccccc1OCC(=O)Nc1ccc2nc(SCC(N)=O)sc2c1	i	nt	i	i	nt
COCCCn1c(=S)[nH]c2sc3c(c2c1=O)CCCS3	i	i	?	i	35.5µM
Cc1ccc(OCC(=O)N/N=C/C=C/c2ccco2)cc1	i	i	?	i	35µM
Nc1cc(N)c(OCC(F)(F)F)cc1OCC(F)(F)F	?	-50	3.2µM	13µM	?
SMILES	Tau fluor cs	Coupling enz	Tau ThT inhib	Tau fibril FP	Sfp inh
O=c1c(-c2ccco2)[n+]([O-])c2ccccc2n1OCc1ccccc1F	i	i	i	i	i
Cc1ccc(N=C2NC(=O)S/C2=C\c2ccco2)cc1	i	i	i	i	35µM
COC(=O)c1cc2oc3ccccc3c2n1Cc1ccccc1Cl	i	nt	i	i	nt
CCN(c1ccccc1)c1nc(=O)c2cccnc2s1	i	i	i	i	i
CC(=O)c1cc(NC(=O)c2ccc([N+](=O)[O-])cc2)c(=O)oc1C	i	i	?	?	16µM
O=c1c(-c2ccc(Cl)cc2)nc2cnc(N3CCNCC3)nc2n1Cc1cccs1	nt	i	nt	nt	28µM
COCc1cc(CN2CCCC(C(=O)Nc3ccc(-c4ccco4)cc3)C2)ccc1OC (stereo not drawn)	nt	i	nt	nt	50µM
Cc1cccc(NC(=O)C2CCCN(S(=O)(=O)c3ccc4c(c3)oc(=O)n4C)C2)c1C (stereo not drawn)	i	nt	i	i	nt
COc1ccc(S(=O)NC2CCCCC2)c(OC)c1C (stereo not drawn)	i	i	?	i	50µM
CSCC[C@H](NC(=O)[C@H](CO)NC(=O)[C@H](Cc1ccc(O)cc1)NC(=O)[C@@H](N)CO)C(=O)N[C@@H](CCC(=O)O)C(=O)N[C@@H](Cc1cnc[nH]1)C(=O)N[C@@H](Cc1ccccc1)C(=O)N[C@@H](CCCNC(=N)N)C(=O)N[C@@H](Cc1c[nH]c2ccccc12)C(=O)NCC(=O)N[C@@H](CCCCN)C(=O)N1CCC[C@H]1C(=O)N[C@H](C(=O)NCC(=O)N[C@@H](CCCCN)C(=O)N[C@@H](CCCCN)C(=O)N[C@@H](CCCNC(=N)N)C(=O)N[C@@H](CCCNC(=N)N)C(=O)N1CCC[C@H]1C(=O)N[C@H](C(=O)N[C@@H](CCCCN)C(=O)N[C@H](C(=O)N[C@@H](Cc1ccc(O)cc1)C(=O)N1CCC[C@H]1C(=O)N[C@@H](CC(N)=O)C(=O)NCC(=O)N[C@@H](C)C(=O)N[C@@H](CCC(=O)O)C(=O)N[C@@H](CC(=O)O)C(=O)N[C@@H](CCC(=O)O)C(=O)N[C@@H](CO)C(=O)N[C@@H](C)C(=O)N[C@@H](CCC(=O)O)C(=O)N[C@@H](C)C(=O)N[C@@H](Cc1ccccc1)C(=O)N1CCC[C@H]1C(=O)N[C@@H](CC(C)C)C(=O)N[C@@H](CCC(=O)O)C(=O)N[C@@H](Cc1ccccc1)C(=O)O)C(C)C)C(C)C)C(C)C	nt	i	nt	nt	i
CC(/C=N/n1c(-c2ccco2)n[nH]c1=S)=C\c1ccco1	i	i	?	i	45µM
Cc1nc2c(C(=O)Nc3ccc(N4CCCC(O)C4)cc3)snc2c(=O)[nH]1 (stereo not drawn)	?	i	nt	i	i
O=C(O)/C=C/C(=O)Nc1ccc(SC(F)(F)F)cc1	i	i	i	i	i
CC(=O)Nc1ccc(Nc2ncnc3c2c(-c2ccccc2)cn3-c2ccc(C)c(Cl)c2)cc1	?	nt	i	?	nt
COc1ccc2oc(-c3ccccc3)c(OC)c(=O)c2c1	i	i	?	i	i
N#CCCn1c(=O)cnc2cnc(Nc3ccccc3)nc21	nt	i	nt	nt	i
COc1ccc(Br)cc1CNC(=O)c1cnc2sc(N3CCCCCC3)nn2c1=O	i	nt	i	i	nt
CN1CCN(c2ncc3nc(-c4ccc(Cl)cc4)c(=O)n(Cc4cccs4)c3n2)CC1	nt	i	nt	nt	i
O=C1C=CC(=O)C(C2=C3C(=O)N(CCc4ccccc4)CC(=O)N3CCC2)=C1	?	-55	16µM	?	1µM
